This note sets out measurements from PubChem BioAssay (Tox21).

Assay [1] in a line: Nuclear factor erythroid 2-related factor 2/antioxidant responsive element (Nrf2/ARE) small molecule agonists: qHTS cell viability counter screen in human keratinocytes (AID 1919968; active = well fitted curve in the direction sought with a large enough effect in the repeat runs; an effect the other way counts as inactive or inconclusive; note: nearly all actives have a fitted effect of over 55% in size). The essentials:
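KeratinoSens cells (HaCaT keratinocytes stably carrying an ARE-luciferase reporter) were seeded at 1,500 cells/well and rested 5 h at 37 C/5% CO2. They were then exposed to compounds in DMSO for 23 h. Viability was read by CellTiter-Fluor fluorescence after 1 h.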
Background: qHTS replaces the single test concentration by a dilution series.

The target of assay [2] is Gonadotropin-releasing hormone receptor (Homo sapiens) (UniProt P30968). In words: Human gonadotropin-releasing hormone receptor (GnRHR) small molecule agonists, calcium flux assay in GnRHR-HEK293 cells (AID 1920063). Note: nearly all actives have a fitted effect of over 35% in size. The procedure, abridged: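 HEK293 cells stably expressing human GnRHR were plated 18 h at 37 °C, loaded with calcium dye 1 h at 37 °C, then given compound in agonist mode; fluorescence (Ex/Em 480/540) read kinetically for 3 min at 1 s intervals.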
Chain of Gonadotropin-releasing hormone receptor (Homo sapiens) (P30968 whole entry, looked up): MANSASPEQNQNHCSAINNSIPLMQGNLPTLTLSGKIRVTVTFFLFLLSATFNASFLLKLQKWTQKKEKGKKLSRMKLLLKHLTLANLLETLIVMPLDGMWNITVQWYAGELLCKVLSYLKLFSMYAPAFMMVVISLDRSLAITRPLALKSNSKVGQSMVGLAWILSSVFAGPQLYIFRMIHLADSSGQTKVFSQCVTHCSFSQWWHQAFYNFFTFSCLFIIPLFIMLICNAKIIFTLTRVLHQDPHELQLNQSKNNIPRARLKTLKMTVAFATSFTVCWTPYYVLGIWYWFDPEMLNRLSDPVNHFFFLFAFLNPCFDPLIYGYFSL
In general terms: Calcium flux is commonly read through the fluorescence of an indicator in the cells.

A short description of assay [3]: G protein-coupled receptor (GPCR) small molecule agonists, calcium flux assay: HEK293 wild type cell line counter screen (AID 1920065). The procedure, abridged:
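Cells were plated and cultured 18 h at 37 C/5% CO2, then loaded with calcium dye for 1 h at 37 C. Compounds in DMSO were pin-transferred in agonist mode, and fluorescence (Ex/Em 480/540) was read kinetically for 3 min at 1 s intervals.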

Assay [4] can be described thus: p53 small molecule agonists, cell-based qHTS assay with rat liver microsomes (AID 1963578). The essentials:
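Quantitative HTS of the Tox21 10K library: p53RE-bla cells, rat liver microsomes plus NADPH at 0.5 mg/mL final each, 16 h at 37 C, beta-lactamase fluorescence detection.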

A short description of assay [5]: p53 small molecule agonists, cell-based qHTS assay with human liver microsomes: qHTS cell viability counter screen (AID 1963579). Note: nearly all actives have a fitted effect of over 45% in size. The procedure, abridged: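 Viability of p53RE-bla cells is measured as CellTiter-Glo luminescence following a 16 h, 37 C incubation with compound, liver microsomes from human donors and NADPH.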
The nature of assay [6]: p53 small molecule agonists, cell-based qHTS assay with rat liver microsomes: qHTS cell viability counter screen (AID 1963580). Note: nearly all actives have a fitted effect of over 45% in size. The procedure, abridged:
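Viability is assessed in parallel with the p53 reporter read: HCT-116 p53RE-bla cells receive compounds plus rat microsomes and NADPH (0.5 mg/mL final apiece), incubate 16 h at 37 C, and then CellTiter-Glo luminescence is recorded.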

The nature of assay [7]: p53 small molecule agonists, cell-based qHTS assay: qHTS cell viability counter screen (AID 1963581). Note: nearly all actives have a fitted effect of over 45% in size. The procedure, abridged:
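p53RE-bla HCT-116 cells were exposed to compounds for 16 h at 37 C; after the beta-lactamase FRET read in the same wells, CellTiter-Glo was added and luminescence (intracellular ATP) read after 30 min at room temperature.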

Assay [8] addresses 5-hydroxytryptamine receptor 2A (Homo sapiens) (UniProt P28223). In words: 5-hydroxytryptamine receptor 2A (HTR2A) small molecule antagonists, cell-based qHTS assay (AID 1963586). Note: nearly all actives have a fitted effect of over 45% in size. The procedure, abridged:
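Antagonist-mode intracellular calcium assay: DOI (4 nM) added after 5 min compound pre-incubation at room temperature to dye-loaded HTR2A-CHO cells. Fluorescence followed for 3 min, sampled every second.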

Assay [9] shares this target. The experiment in a line: 5-hydroxytryptamine receptor 2A (HTR2A) small molecule agonists, cell-based qHTS assay (AID 1963587). Note: nearly all actives have a fitted effect of over 30% in size. The essentials: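 CHO cells stably expressing human HTR2A, plated 18 h, loaded with calcium dye 1 h at 37 C. Agonist mode: compounds added and intracellular calcium fluorescence recorded kinetically for 2 min at 1 sec intervals.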
The target of assay [10] is Muscarinic acetylcholine receptor M1 (Homo sapiens) (UniProt P11229). The experiment in a line: Cholinergic receptor muscarinic 1 (CHRM1) small molecule antagonists, cell-based qHTS assay (AID 1963588). Note: nearly all actives have a fitted effect of over 40% in size. Note: potency is the fitted concentration of half-maximal effect. The procedure, abridged:
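CHRM1-CHO calcium-flux assay, antagonist mode. Cells were seeded 18 h, dye-loaded 1 h at 37 C and given compound for 5 min at RT, then acetylcholine was added at 50nM. FDSS fluorescence was read 3 min; 15 concentrations, three runs.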

For assay [11] the target is unchanged. In words: Cholinergic receptor muscarinic 1 (CHRM1) small molecule agonists, cell-based qHTS assay (AID 1963589). Note: nearly all actives have a fitted effect of over 35% in size. The procedure, abridged: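 CHO cells stably expressing human CHRM1, seeded 18 h at 37 C/5% CO2, dye-loaded 1 h at 37 C, then given compound in agonist mode; intracellular calcium fluorescence read kinetically at 1 s intervals. Fifteen concentrations, three independent runs.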

Assay [12] can be described thus: cAMP Responsive Elements (CRE) small molecule antagonists, cell-based qHTS assay (AID 1963591; active = well fitted inhibition curve with a large enough effect in the signal ratio in the repeat runs, not every such curve was filed as active; the % refers to the signal ratio). The essentials:
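CRE-bla HEK293T cells were plated 18 h at 37 °C/5% CO2, pinned with compound in DMSO, then stimulated with NKH477 at 0.25 uM final for 3 h. LiveBLAzer B/G FRET substrate was added and plates incubated 2 h at room temperature.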

For assay [13], the target named is Beta-2 adrenergic receptor (Homo sapiens) (UniProt P07550). In words: Adrenergic beta2 receptor (ADRB2) small molecule antagonists, cell-based qHTS assay (AID 1963592). Note: nearly all actives have a fitted effect of over 50% in size. Note: potency is the fitted concentration of half-maximal effect. The procedure, abridged: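 Cells (CHO, stable ADRB2 overexpression) incubated 18-20hr at 37C; compounds added from DMSO; agonist mix (1nM isoproterenol, 100uM IBMX, 25uM Ro-20-1724) added; 0.5hr RT; d2-cAMP and anti-cAMP-cryptate added; 1hr RT; 665/615 nm read.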
Chain of Beta-2 adrenergic receptor (Homo sapiens) (P07550 whole entry, looked up): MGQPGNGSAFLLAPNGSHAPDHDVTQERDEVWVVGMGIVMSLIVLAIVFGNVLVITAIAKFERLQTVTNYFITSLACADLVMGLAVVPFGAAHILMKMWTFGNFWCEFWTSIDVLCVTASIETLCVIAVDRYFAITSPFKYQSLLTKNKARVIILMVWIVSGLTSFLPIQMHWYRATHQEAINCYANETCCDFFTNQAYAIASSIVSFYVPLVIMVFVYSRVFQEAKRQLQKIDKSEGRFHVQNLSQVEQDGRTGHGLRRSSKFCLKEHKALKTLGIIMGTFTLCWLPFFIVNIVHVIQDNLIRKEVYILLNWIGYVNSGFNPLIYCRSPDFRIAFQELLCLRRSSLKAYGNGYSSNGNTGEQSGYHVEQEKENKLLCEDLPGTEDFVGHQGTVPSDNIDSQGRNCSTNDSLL

Assay [14] has as its target D(2) dopamine receptor (Homo sapiens) (UniProt P14416). The experiment in a line: Dopamine D2 receptor (DRD2) small molecule antagonists, cell-based qHTS assay (AID 1963595; active = well fitted inhibition curve with a large enough effect in the signal ratio in the repeat runs, with a control signal flat; the % refers to the signal ratio). The procedure, abridged:
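Antagonist mode in DRD2-HEK293 cells: after compound addition with 0.1 mM Ro20-1724, cells received quinpirole (12 nM) and NKH477 (200 nM) for 30 min at room temperature; HTRF cAMP read after 1 h detection.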

The nature of assay [15]: cAMP Responsive Elements (CRE) small molecule agonists, cell-based qHTS assay (AID 1963590). Note: potency is the fitted concentration of half-maximal effect. The essentials:
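CRE-bla HEK 293T cells in DMEM with 10% dialyzed FBS, NEAA, pyruvate and 25 mM HEPES were plated 18 h at 37 C/5% CO2, then exposed to compounds in DMSO for 3 h before LiveBLAzer B/G FRET substrate addition.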

In assay [16] the target is KiSS-1 receptor (Homo sapiens) (UniProt Q969F8). The experiment in a line: Human kisspeptin (KISS1R) small molecule agonists, calcium flux assay in KISS1R-HEK293 cells (AID 1920064; active = well fitted curve in the direction sought with a large enough effect in the repeat runs; an effect the other way counts as inactive or inconclusive). The essentials:
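HEK293 cells stably expressing human KISS1R were plated 18 h at 37 °C, loaded with calcium dye for 1 h at 37 °C, then given compound by pin tool. Fluorescence (Ex/Em 480/540) was read kinetically for 3 min.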

Assay [17] in a line: p53 small molecule agonists, cell-based qHTS assay with human liver microsomes (AID 1963577).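 Note: p53 response element beta-lactamase reporter cells with liver microsomes plus NADPH.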 The essentials:
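HLM-supplemented p53RE-bla reporter assay: 16 h compound exposure at 37 C, microsomes and NADPH each 0.5 mg/mL final, read by fluorescence intensity.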

A short description of assay [18]: p53 small molecule agonists, cell-based qHTS assay (AID 1963582; active = well fitted activation curve with a large enough effect in the signal ratio in the repeat runs, not every such curve was filed as active; the % refers to the signal ratio). The essentials:
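p53RE-bla beta-lactamase reporter cells rested 5 h at 37 C/5% CO2, then received compounds in DMSO by pin transfer and were incubated 16 h at 37 C. LiveBLAzer B/G FRET substrate was loaded for 2 h at room temperature before fluorescence reading.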

Assay [19] deals with D(2) dopamine receptor (Homo sapiens) (UniProt P14416). In words: Dopamine D2 receptor (DRD2) small molecule agonists, cell-based qHTS assay (AID 1963594). Note: nearly all actives have a fitted effect of over 35% in size. The essentials: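 HEK293 cells stably expressing human DRD2, pre-treated with PDE inhibitor Ro20-1724 (0.1 mM final) and compound 10 min at room temperature, then stimulated with NKH477 (200nM […]) for 30 min. cAMP read by HTRF (665/620 nm).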
Chain of D(2) dopamine receptor (Homo sapiens) (P14416 whole entry, looked up): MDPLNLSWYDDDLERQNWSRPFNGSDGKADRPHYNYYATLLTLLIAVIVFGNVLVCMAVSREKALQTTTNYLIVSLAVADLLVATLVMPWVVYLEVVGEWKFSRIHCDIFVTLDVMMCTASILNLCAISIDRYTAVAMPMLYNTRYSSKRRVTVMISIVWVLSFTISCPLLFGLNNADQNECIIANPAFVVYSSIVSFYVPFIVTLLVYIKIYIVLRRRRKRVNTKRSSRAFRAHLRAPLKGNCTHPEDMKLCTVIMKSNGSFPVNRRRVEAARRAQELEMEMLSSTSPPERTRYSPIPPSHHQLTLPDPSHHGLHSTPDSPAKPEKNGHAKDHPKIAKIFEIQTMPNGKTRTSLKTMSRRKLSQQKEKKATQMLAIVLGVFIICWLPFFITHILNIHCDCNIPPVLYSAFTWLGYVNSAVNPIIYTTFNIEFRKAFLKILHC

Assay [20] can be described thus: Nuclear factor erythroid 2-related factor 2/antioxidant responsive element (Nrf2/ARE) small molecule agonists: luciferase reporter gene qHTS assay in human keratinocytes (AID 1919969; note: nearly all actives have a fitted effect of over 35% in size; note: potency is the fitted concentration of half-maximal effect). (In a reporter assay the amount or activity of a reporter protein is the signal.)

The structures appear in SMILES notation. Inconclusive results are not listed. The source made the active and inactive calls. Unless noted, calls come from the whole dose curve.

Chain of KiSS-1 receptor (Homo sapiens) (Q969F8 whole entry, looked up): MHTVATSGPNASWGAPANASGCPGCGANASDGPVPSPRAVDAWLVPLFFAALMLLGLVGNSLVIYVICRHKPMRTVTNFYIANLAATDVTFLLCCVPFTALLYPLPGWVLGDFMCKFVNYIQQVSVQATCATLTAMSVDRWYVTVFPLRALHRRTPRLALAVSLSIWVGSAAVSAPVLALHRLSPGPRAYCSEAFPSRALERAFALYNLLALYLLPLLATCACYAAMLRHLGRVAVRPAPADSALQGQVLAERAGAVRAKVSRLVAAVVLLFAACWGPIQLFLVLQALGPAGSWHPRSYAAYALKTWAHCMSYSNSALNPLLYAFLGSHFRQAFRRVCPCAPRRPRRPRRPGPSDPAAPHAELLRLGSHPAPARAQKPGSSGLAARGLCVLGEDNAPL
Chain of Muscarinic acetylcholine receptor M1 (Homo sapiens) (P11229 whole entry, looked up): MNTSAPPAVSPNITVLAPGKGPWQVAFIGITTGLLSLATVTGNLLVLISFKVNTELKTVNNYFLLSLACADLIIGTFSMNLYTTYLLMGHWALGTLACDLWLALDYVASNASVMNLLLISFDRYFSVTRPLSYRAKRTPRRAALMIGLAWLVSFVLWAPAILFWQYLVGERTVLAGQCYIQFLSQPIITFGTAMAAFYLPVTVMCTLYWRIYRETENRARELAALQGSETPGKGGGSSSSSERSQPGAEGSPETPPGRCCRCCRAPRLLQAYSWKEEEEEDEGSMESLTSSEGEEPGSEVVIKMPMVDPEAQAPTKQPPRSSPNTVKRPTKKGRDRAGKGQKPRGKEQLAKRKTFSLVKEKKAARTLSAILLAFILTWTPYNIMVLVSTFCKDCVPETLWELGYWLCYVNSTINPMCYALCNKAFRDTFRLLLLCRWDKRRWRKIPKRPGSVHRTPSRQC
Chain of 5-hydroxytryptamine receptor 2A (Homo sapiens) (P28223 whole entry, looked up): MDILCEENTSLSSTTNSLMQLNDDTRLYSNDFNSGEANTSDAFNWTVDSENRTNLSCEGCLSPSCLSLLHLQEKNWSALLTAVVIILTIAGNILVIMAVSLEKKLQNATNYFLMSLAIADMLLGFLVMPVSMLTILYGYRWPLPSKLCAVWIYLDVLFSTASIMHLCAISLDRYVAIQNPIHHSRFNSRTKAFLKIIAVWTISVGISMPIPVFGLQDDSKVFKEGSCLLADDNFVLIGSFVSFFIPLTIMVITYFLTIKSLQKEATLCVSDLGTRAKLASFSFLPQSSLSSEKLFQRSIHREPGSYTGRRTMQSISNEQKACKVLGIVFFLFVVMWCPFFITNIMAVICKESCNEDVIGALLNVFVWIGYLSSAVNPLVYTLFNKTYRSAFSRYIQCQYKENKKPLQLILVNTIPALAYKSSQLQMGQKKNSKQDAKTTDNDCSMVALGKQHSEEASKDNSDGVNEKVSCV

Take `O=C1c2ccccc2C(=O)C1C(=O)C(c1ccccc1)c1ccccc1`: the Potency result in [1], in assay [2], in assay [3], in [4], in assay [5] and in [6] was “inactive” each time. In addition, the Potency result in [7], in assay [8], in [9], in assay [10], in [11] and in assay [12] was “inactive” throughout. In addition, the Potency result in assay [13] and in [14] was “inactive” each time.

For `CCCSP(=O)(OCC)Oc1ccc(Br)cc1Cl` (centres undefined), the Potency result in assay [1], in assay [2], in assay [3], in [5], in assay [6] and in assay [7] was “inactive” each time. In addition, the Potency result in assay [8], in [9], in assay [10], in assay [11], in assay [15] and in assay [12] was “inactive” each time. Further, the Potency entry in [13] and in [14] was “inactive” in each case.

For `CCCC(Cn1cncn1)c1ccc(Cl)cc1Cl` (centres undefined), the Potency result in [1], in assay [16], in assay [3], in assay [17], in [4] and in assay [5] was “inactive” in each case. For the same compound, the Potency entry in [6], in [7], in [18], in assay [10], in assay [11] and in assay [13] was “inactive” in each case. Also, in assay [19], the Potency entry was “inactive”.

For `CCN(CC)c1nc(C)cc(OP(=S)(OC)OC)n1`, the Potency result in assay [1], in [2], in assay [3], in assay [17], in assay [5] and in [6] was “inactive” each time. The Potency result in [7], in assay [18], in [8], in assay [9], in [10] and in assay [11] was “inactive” each time. Besides, the Potency entry in assay [15], in assay [12], in assay [13] and in assay [14] was “inactive” each time.

`COc1ccc(Cc2nccc3cc(OC)c(OC)cc23)cc1OC`: the Potency entry in assay [20], in assay [2], in [16], in assay [3], in [17] and in assay [4] was “inactive” throughout. Moreover, the Potency result in [5], in assay [6], in assay [7], in [13], in assay [19] and in assay [14] was “inactive” throughout. Also, in [15], the Potency is 11.9 µM (active).

Regarding `CC(C)(C)C(O)/C(=C\c1ccc(Cl)cc1Cl)n1cncn1` (centres undefined), the Potency result in assay [20], in [2], in assay [16], in [3], in [17] and in assay [4] was “inactive” each time. Further, the Potency entry in assay [5], in assay [6], in [7], in [18], in [8] and in assay [10] was “inactive” in each case. Also, the Potency entry in assay [13] and in assay [19] was “inactive” in each case.

With `CC1CCCC1`, the Potency entry in [1], in [17], in [4], in assay [5], in [6] and in assay [7] was “inactive” each time. Besides, the Potency entry in assay [18] was “inactive”.

As for `CCCCOCN(C(=O)CCl)c1c(CC)cccc1CC`, the Potency in assay [20] is 24.3 µM (active). Also, the Potency entry in assay [2], in [16], in [3], in assay [17], in assay [4] and in [5] was “inactive” throughout. The Potency result in assay [6], in assay [7], in [8], in assay [9], in assay [10] and in assay [11] was “inactive” each time. Also, the Potency entry in assay [13] and in assay [19] was “inactive” throughout.

Turning to `CC(=O)CN(CC(C)=O)N=O`, the Potency entry in [20], in [2], in assay [16], in assay [3], in assay [17] and in assay [4] was “inactive” in each case. Moreover, the Potency result in assay [5], in assay [6], in assay [18], in [8], in assay [9] and in assay [10] was “inactive” in each case. Moreover, the Potency entry in [11], in assay [15], in [12], in assay [13], in assay [19] and in assay [14] was “inactive” each time.

For `CCCCc1ccc(O)cc1`, the Potency result in assay [20], in assay [2], in [16], in [3], in [17] and in assay [4] was “inactive” in each case. The Potency entry in assay [5], in assay [6], in assay [7], in [18], in assay [8] and in assay [9] was “inactive” each time. Further, the Potency entry in [12], in [13] and in [19] was “inactive” throughout.

With `Clc1cccc(N2CCNCC2)c1`, the Potency entry in [20], in assay [2], in assay [16], in assay [3], in [17] and in assay [4] was “inactive” in each case. For the same compound, the Potency entry in [5], in assay [6], in [7], in [18], in assay [10] and in [11] was “inactive” in each case. The Potency result in [15], in assay [12], in [19] and in assay [14] was “inactive” in each case.

On to `Cc1cc(C2CC2)nc(Nc2ccccc2)n1`, for which the results for the Potency in assay [20], in assay [10] and in [13] were 68.6 µM (active), 14.9 µM (active) and 54.5 µM (active), respectively. For the same compound, the Potency entry in assay [2], in assay [16], in assay [3], in [17], in assay [4] and in assay [5] was “inactive” in each case. Moreover, the Potency entry in assay [7], in assay [18], in [8], in assay [9], in assay [11] and in assay [19] was “inactive” each time. The Potency entry in assay [14] was “inactive”.

Consider `O=C(N[C@H](c1ccccc1)[C@@H]1CN2CCC1CC2)c1c(Cl)ccc(C(F)(F)F)c1Cl`, for which the Potency result in [20], in assay [2], in assay [16], in assay [3], in [17] and in assay [4] was “inactive” in each case. Moreover, the Potency result in [5], in [6], in assay [18], in [8], in [9] and in assay [11] was “inactive” throughout. Besides, the Potency entry in assay [13] is “inactive”.
